Activity calls are given as the source filed them. The calls were made as follows: active = hit-call score of the fitted dose curve at least 0.9, where 1 is the maximum; inactive = score below 0.9.

Outcome and AC50 data for 40 compounds are collected here from PubChem BioAssay (EPA / NIEHS).

The experiment is described as follows: APR_HepG2_NuclearSize_72hr: Apredica 72-hour HepG2 Assay for Nuclear Size (AID 2282925). As to conditions: high-content imaging, actives raise or lower the signal. The method, then: APR_HepG2_72hr is a cell-based, multiplexed-readout assay that uses HepG2, a human liver cell line, with measurements taken at 72 hours after chemical dosing in a 384-well plate.APR_HepG2_NuclearSize_72hr is one of 10 assay component(s) measured or calculated from the APR_HepG2_72hr assay. It is designed to make measurements of cell phenotype, a form of morphology reporter, as detected with fluorescence intensity signals by HCS Fluorescent Imaging technology.Data from the assay component APR_HepG2_NuclearSize_72hr was analyzed into 1 assay endpoint. This assay endpoint, APR_HepG2_NuclearSize_72hr, was analyzed with bidirectional fitting relative to DMSO as the negative control and baseline of activity. Using a type of morphology reporter, measures of all nuclear dna for gain or loss-of-signal activity can be used to understand the signaling at the nuclear-level. Furthermore, this assay endpoint can be referred to as a primary readout, because this assay has produced multiple assay endpoints where this one serves a signaling function. To generalize the intended target to other relatable targets, this assay endpoint is annotated to the cell morphology intended target family, where the subfamily is organelle conformation.
Cells were treated with dimethyl sulfoxide (DMSO) as a solvent control at a final concentration of 0.5% v/v or with compounds in DMSO with a resulting final DMSO concentration of 0.5% v/v. Compound treatment was done at concentrations of 0.39, 0.78, 1.56, 3.12, 6.24, 12.5, 25, 50, 100, and 200 uM in duplicate on each plate. Cells were treated with compounds for 1, 24, or 72 hr. Carbonyl […] m-chloro-phenylhydrazone (CCCP) and taxol were used as positive controls for mitochondrial function and cytoskeletal stability, respectively; DMSO served as the negative control for this experiment. Cells were fixed by the direct addition of 50 uL formaldehyde in Hank's Balanced Salt Solution (HBSS) to a final concentration of 3.7%. After incubation in the fixation medium for 30 min at room temperature (293-298 K), cells were rinsed twice with HBSS and treated with cell permeabilization buffer (16 uL of 0.5% Triton X-100) for 10 min at room temperature (293-298 K) before labeling. For mitochondrial membrane potential and mitochondrial measurements, pre-fixed cells were incubated with 50 uL of MitoTracker Red CMXRos (Invitrogen) at a concentration of 250 nM for 30 min before fixation. In the remaining cases, post-fixed cells were labeled by incubation with a multiplexed mixture of primary antibodies in HBSS for 60 min at room temperature (293-298 K) to detect immunoreactivity of c-Jun (1:500), phospho-histone H3 (1:100), phospho-histone H2A.x (1:200), p53 (1:400), alpha-tubulin (1:200) and Hoechst 33342 (2 ug/mL). Cells were labeled for multiplexed imaging on two separate plates: a) Hoechst 33342, MitoTracker Red, phospho-histone H3, and alpha-tubulin, and b) Hoechst 33342, phospho-histone H2A.x, and c-Jun. A final rinse with HBSS (50 uL) was performed before analysis. The primary and secondary antibodies for the proteins were phospho-histone H3 (rabbit anti-phospho-histone H3 and FITC-donkey anti-rabbit IgG), phospho-histone H2A.x (mouse anti-phospho-histone H2A.x and FITC-donkey anti-mouse IgG), c-Jun (rabbit anti-phospho-c-Jun and Cy3-donkey anti-rabbit IgG), p53 (sheep anti-p53 and Cy5-donkey anti-sheep IgG), alpha-tubulin (mouse anti-alpha-tubulin and Cy5-donkey anti-mouse IgG). These antibodies are available as the CellCiphr HepG2 assay kit (Millipore).Digital images of each well were captured using a Cellomics ArrayScan VTI (Thermo Scientific Cellomics) (0.8 NA objective, 0.63x optical coupler, and XF-93 filter set) at 20x magnification. The images were acquired using the autofocus feature of the ArrayScan instrument, which entails the following steps. First, the camera focuses on channel 1 (Hoechst 33342), where nuclei are identified. Second, a Z offset of 1 um is used for capturing mitochondria (MitoTracker Red). […]
Consider `CC1=C(/C=C/C(C)=C/C=C/C(C)=C/CO)C(C)(C)CCC1`, for which the outcome was inactive.

`CCNc1cccc(C)c1`: the outcome was inactive.

As to `Clc1cc(Cl)c(Cl)cc1Cl`, the result was inactive.

For `Cc1ccc(Cl)cc1`, the result was inactive.

As for `Cc1cc(=O)[nH]c(=S)[nH]1`, the compound was called inactive.

In the case of `CCCCCCOCCO`, the compound was called inactive.

For the compound `CNC(=O)[C@H]1O[C@@H](n2cnc3c(NCc4cc(Cl)ccc4OCc4cc(C)no4)ncnc32)[C@H](O)[C@@H]1N`, the result was inactive.

In the case of `Oc1ccc2c(c1)OC[C@@H](N1CCC(O)(c3ccc(F)cc3)CC1)[C@H]2O`, the call was inactive.

With `NC(=O)Cn1c(=O)cc(CCN2CCN(c3nccc4sccc34)CC2)c2ccc(F)cc21`, the compound was classed as inactive.

As to `CCOC(=O)C(C)(C)Oc1ccc(Cl)cc1`, the outcome was inactive.

For the compound `Cc1ccc(C(C)C)c(O)c1`, the result was inactive.

For `Cc1nc(-c2ccc3c(c2)CCN(CCC2CCC(NC(=O)/C=C/c4ccc(F)cc4)CC2)CC3)no1` (stereo not given), the result was inactive.

As for `CCOC(=O)CCC(=O)OCC`, the compound was classed as inactive.

With `Cc1cccc(Nc2cc(Cl)nc(SCC(=O)O)n2)c1C`, the outcome was inactive.

For the compound `Cc1cccc(C)c1O`, the outcome was inactive.

As for `COc1cc(-c2nc(NC(=O)c3cc4cc(C)cc(C)c4n3CC(=O)O)sc2CCC2CCCCC2)c(OC)cc1Cl`, the outcome was inactive.

Turning to `CCCCCCCCCCCCCCCCCC(=O)O`, the compound was called inactive.

Consider `COc1cc(S(=O)(=O)O)c(C)cc1N=Nc1c(O)ccc2cc(S(=O)(=O)O)ccc12`, for which the compound was classed as inactive.

As to `COc1ccc(S(=O)(=O)N2C(=O)[C@@](c3ccccc3OC)(N3C[C@H](O)C[C@H]3C(=O)N(C)C)c3cc(Cl)ccc32)c(OC)c1`, the AC50 is 130 µM (active).

In the case of `O=c1c(O)c(-c2ccc(O)c(O)c2)oc2cc(O)cc(O)c12`, the compound was called inactive.

Regarding `O=C(O)CCCCC(=O)O`, the compound was called inactive.

`CCCCCCCC=O`: the compound was called inactive.

Consider `C=CCOC(=O)c1ccccc1C(=O)OCC=C`, for which the result was inactive.

As to `Cc1cc(NC(=O)C(=O)O)cc(C)c1Oc1ccc(O)c2c1CCC2`, the compound was classed as inactive.

`CCCc1cc(=O)[nH]c(=S)[nH]1`: the compound was called inactive.

Regarding `CC(=O)OC/C=C(\C)CCC=C(C)C`, the result was inactive.

Regarding `c1cc(-c2ccncc2)ccn1`, the compound was called inactive.

Regarding `CC(=O)OCCOCCOCCOC(C)=O`, the outcome was inactive.

In the case of `Oc1ccc2ccccc2c1N=Nc1ccccc1`, the result was inactive.

Consider `CN1CCN(Cc2cc(-c3ccc4[nH]c(=O)oc4c3)co2)[C@@H](c2ccc(F)cc2)C1`, for which the call was inactive.

Turning to `CN1CCCC1=O`, the compound was classed as inactive.

As to `COc1cccc2c1C(=O)c1c(O)c3c(c(O)c1C2=O)C[C@@](O)(C(=O)CO)C[C@@H]3O[C@H]1C[C@H](N)[C@H](O)[C@H](C)O1`, the outcome was inactive.

`Cc1oc(-c2ccccc2)nc1CCOc1cccc2c1ccn2CCC(=O)O`: the compound was classed as inactive.

In the case of `Nc1ccccc1N`, the call was inactive.

On to `CCCCCC(=O)O`, for which the call was inactive.

As to `CC(=O)C(C)=CC1C(C)=CCCC1(C)C` (stereo not given), the result was inactive.

As to `CN[C@H]1CC[C@@H](c2ccc(Cl)c(Cl)c2)c2ccc(S(N)(=O)=O)cc21`, the outcome was inactive.

In the case of `CC1(C)CC(N=C=O)CC(C)(CN=C=O)C1` (stereo not given), the compound was called inactive.

As to `CCCCCCCCCCC`, the outcome was inactive.

For `CC(CO)OC(C)CO` (stereo not given) (tested in a mixture with another compound), the compound was called inactive.

A word on the AC50: it is the concentration giving half of the maximal activity seen.
